The source made the active and inactive calls.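 How the source made its calls: active means glucosylsphingosine level at or below 0.14 pmol/ug; inactive means the rest.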

A short description of the assay: Extended Characterization of Activators of N370S glucocerebrosidase as a Potential Chaperone Treatment of Gaucher Disease: Glucosylsphingosine in Macrophages. The conditions noted are these: Gaucher patient macrophages, glucosylsphingosine LC-MS/MS; active compounds read low. The text has this: Glucocerebrosidase (GCase) catalyzes the hydrolysis of beta-glucocerebroside (GC) to glucose and ceramide in lysosomes. Mutations in the glucocerebrosidase gene result in Gaucher disease, an autosomal recessive lysosomal storage disorder. Many of the mutations encountered in patients with Gaucher disease are missense alterations that may cause misfolding, decreased stability and/or mistrafficking of this lysosomal protein. […] These inhibitors include iminosugar analogs and other inhibitors that were discovered as part of previous work. However, the enhancement of enzyme activity by the chaperone action of an enzyme inhibitor must be balanced against the direct inhibition of the enzyme. […] In this extended characterization of our probe, we have further characterized the activity of probes in relevant models of Gaucher disease. This assay attempts to quantitate glucosylsphingosine in patient-derived macrophages following compound incubation. NIH Chemical Genomics Center [NCGC] NIH Molecular Libraries Probe Production Centers Network [MLPCN] MLPCN Grant: MH086442 Assay Submitter (PI): Ellen Sidransky, NHGRI
Glucosylsphingosine was measured by liquid chromatography-tandem mass spectrometry as previously described by Tropak et al. Chembiochem 2008, 9, 2650-2662.
In the case of `C#Cc1ccc(NC(=O)c2cnn3c(C)cc(C)nc23)cc1`, the glucosylsphingosine level is 0.135 pmol/µg (active).
